# Source: PubChem BioAssay (several laboratories)
# Shown are actives, neighbours in structure and some others; about 2.9% of the full set was active somewhere.
# KLK7 zymogen act: activators of human kallikrein-7 zymogen. P49862. purified proKLK7, EDANS-DABCYL substrate fluorescence; 100% is mature enzyme control, 0% vehicle. activation, % at 7 µM. hit rate 0.9% among 370,000. AID 652039;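 active means activation above the mean of all tested compounds plus 3 SD, computed per campaign excluding outliers beyond control limits, cut at about 13% in these data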
# SMARCA2 activ: activators of SMARCA2 function. AID 652017. hit rate 1% among 370,000. activation, % at 9.1 µM. MG213 cells, MMTV-luciferase reporter, dexamethasone, overnight; in the data active means activation above about 7.8%;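 further: 0% = vehicle wells and 100% = reference activator wells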
# FAS TE block: inhibitors of human fatty acid synthase thioesterase domain | P49327 | recombinant FAS-TE, OMFH fluorogenic substrate, fluorescence endpoint | inhibition, % at 15 µM | hit rate 0.67% among 360,000 | AID 602261;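 active means compounds whose normalised, plate-corrected inhibition of enzyme fluorescence in the single-dose primary screen is 50% or more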;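 further: 0% = DMSO with enzyme and 100% = substrate without enzyme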
# FXN GAA850 act: increases GAA850 frataxin promoter reporter activity; HEK293 lucGAA850 FXN promoter luciferase reporter, 24 h; percent of 10 µM SAHA response; activation, % at 6 µM; hit rate 0.56% among 360,000; AID 540364;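 active means activation above the average of all compounds screened plus 3 SD, cutoff fixed separately per campaign, cut at about 7.5% in these data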;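 further: 0% = DMSO wells and 100% = 10 µM SAHA wells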
# GAA30 counter: counter-screen for GAA850 frataxin promoter activators: GAA30 promoter activation | shares compounds with FXN GAA850 act | HEK293 lucGAA30 FXN promoter luciferase, 24 h; DMSO = 0%, 5 µM ipriflavone = 100% | activation, % at 6 µM | hit rate 66% among 1,900 | AID 588350;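 active means mean activation above the mean of solvent-only control wells plus 3 SD, cut at about 22% in these data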;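 further: counterscreen of GAA850 promoter hits where activity marks nonselective or luminescence artifacts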
# FXN GAA850 conf: confirmation of GAA850 frataxin (FXN) promoter activators. activation, % at 6 µM. HEK293 lucGAA850 FXN promoter luciferase reporter, 24 h; 100% = activation by SAHA. AID 588351. shares compounds with FXN GAA850 act. hit rate 86% among 1,900;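 active means mean activation above a set limit taken from the primary screen, cut at about 8% in these data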;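 further: 0% = DMSO wells and 100% = 10 µM SAHA wells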
# * marks the source's active call; other numbers are inactive results; . = not tested or not shown.
SMILES,KLK7 zymogen act,SMARCA2 activ,FAS TE block,FXN GAA850 act,GAA30 counter,FXN GAA850 conf
CCCOc1ccc(-c2c(=O)n(O)c3ccccc3[n+]2[O-])cc1,-3,4,-6,11*,95*,31*
Cc1ccsc1/C=N/N1CCN(c2ccccn2)CC1,0,3,5,3,.,.
CC(C)OP(=O)(c1ccc(N(C)C)cc1)C(O)c1ccc(C(C)C)cc1 (stereo unspecified),0,-2,3,11*,29*,13*
COc1cccc(-c2ccc(SCc3ccccn3)nn2)c1,0,1,2,8.7*,110*,36*
COc1ccc(-c2csc(N3C(=N)SCC3=O)n2)cc1,0,7,-10,10*,96*,28*
CS(=O)(=O)c1ccc(S(=O)CC(=O)OCc2ccccc2)c([N+](=O)[O-])c1 (stereo unspecified),0,-14,23,95*,-91,-17
Cc1ccc(S(=O)(=O)N2CCC(=O)N(CCOC(=O)Nc3cccc(Cl)c3)CC2)cc1,0,1,14,9.4*,42*,19*
CN(C)c1nc(N)nc(CSc2nc3cc(Cl)ccc3o2)n1,0,-2,-4,8.3*,48*,27*
Cc1cccc(C)c1-n1nnnc1C1(C)CCC(=O)N1Cc1cccnc1 (stereo unspecified),0,1,-14,.,.,.
COc1ccc(NC(=O)c2cc(-c3cc(F)ccc3OC)n[nH]2)cc1OC,0,-2,2,-2,.,.
CCc1noc(C)c1C(=O)OCC(=O)NC(=O)c1ccccc1OC,0,-2,4,3,.,.
CCC(=O)c1cc2c(C)cc(=O)oc2c(C)c1OC,0,-1,-2,-1,.,.
O=C1c2cc([N+](=O)[O-])cc3cc([N+](=O)[O-])cc(c23)C(=O)N1c1ccccn1,1,0,-3,8.2*,15,17*
CCc1nc2ccc(C(=O)Nc3ccc(OC)c(OC)c3)cn2c1N(C)Cc1cccs1,-1,-1,9,-2,.,.
CCN(CC)C(=O)CC[C@H]1CC[C@]2(CCCN(Cc3ccc(N(C)C)cc3)C2)O1,-1,-3,.,.,.,.
CN(C)c1ccc(N=Nc2ccccc2C(=O)OCC(=O)Nc2ccccc2C(F)(F)F)cc1,-1,0,38,7.6*,73*,23*
COc1ccc(C(=O)Nc2cccc(/C(C)=N/NC(=O)c3ccc([N+](=O)[O-])c(C)c3)c2)cc1OC,1,-1,8,0,.,.
CC(=O)Oc1ccc(C(=O)Cc2ccccn2)c(O)c1,4,-1,-9,11*,23*,12*
O=C(Oc1ccccc1C(=O)N1CCOCC1)c1cccc(Br)c1,0,-1,-2,2,.,.
CC(=O)c1ccc(S(=O)(=O)Nc2cccc(-c3ccc4nncn4n3)c2)cc1,1,-4,0,2,.,.
Cc1nn(-c2ccccc2)c(N2CCCC2)c1/C=N/NC(=O)c1ccccc1O,-2,2,-7,4,.,.
CCOc1c(Cl)cc(C(=O)NCCN2CCCCC2)cc1Cl,0,1,-3,13*,9,6
COc1ccc([C@H]2CC(=O)C=C(c3c(C)cc(C)cc3C)C2)cc1,0,-1,22,2,.,.
CCCN1C(=O)S/C(=C\c2ccc(N3CCOCC3)o2)C1=O,0,6,-132,9.8*,95*,29*
Cc1c(CCC(=O)NCC(=O)O)c(=O)oc2cc3occ(-c4ccccc4)c3cc12,0,-4,2,9.4*,2,1
SMILES,KLK7 zymogen act,SMARCA2 activ,FAS TE block,FXN GAA850 act,GAA30 counter,FXN GAA850 conf
Cc1ccc(S(=O)(=O)N2CCN(Cc3nc4sc5c(c4c(=O)[nH]3)CCCC5)CC2)cc1,-1,-1,33,0,.,.
CC1(Cc2ccccc2C#N)C(=O)Nc2cc(-c3ccccc3Cl)ccc21 (stereo unspecified),1,-3,19,4,.,.
CN(C(=O)c1ccncc1)c1nnc(-c2ccncc2)s1,.,.,-6,-1,.,.
C[C@H](CO)N1C[C@H](C)[C@@H](CN(C)Cc2ccc(Oc3ccccc3)cc2)Oc2c(NC(=O)C3CC3)cccc2C1=O,0,-1,21,-2,.,.
C[C@@]12C(=O)N(CCc3c[nH]c4ccccc34)CC(=O)N1[C@H]1c3ccccc3OC[C@@H]1[C@@H]2c1ccccc1,0,1,36,7.7*,10,8.5*
CC1(C)CC(NC(=O)c2ccc(F)cc2)CC(C)(C)N1,0,-1,-6,1,.,.
CN(Cc1ccccc1)C(=O)c1ccc(NC(=O)Cc2ccc(NC(=O)C3CCCN(C(=O)CCc4ccccc4)C3)cc2)cc1 (stereo unspecified),1,-7,6,-5,.,.
Cn1c(SCc2ccccc2)nc(N)c(N=O)c1=O,1,1,6,11*,-10,19*
O=[N+]([O-])c1ccc(Sc2cccc3cccnc23)cc1,0,4,19,9.3*,83*,30*
Cc1nnc(Cl)c2nn(-c3ccccc3F)c(C)c12,0,3,-11,13*,8,7
CN(c1ccc(C(=O)Nc2ccc3c(c2)OCCO3)cc1)S(C)(=O)=O,0,-3,-3,9.2*,93*,29*
O=C1Nc2ccc(Br)cc2/C1=C/C(=O)c1ccc2c(c1)OCO2,0,-1,4,11*,14,9.9*
Cn1cnc([N+](=O)[O-])c1Sc1nnc(-c2cccnc2)n1C,-1,1,14,2,.,.
CN1CCN(Cc2c(O)ccc3cc(Br)ccc23)CC1,-1,-2,.,.,.,.
O=C(NCc1ccccc1)C1c2ccccc2OCC(=O)N1Cc1ccco1 (stereo unspecified),0,-3,-12,.,.,.
O=C(Nc1ccccc1[N+](=O)[O-])C1=C(O)CCn2c1nc1ccccc12,1,0,0,9.2*,11,16*
COc1ccc(NCc2n[nH]nc2-c2ccccc2)cc1Cl,0,3,-58,-1,.,.
O=c1c(-c2ccccc2)c(O)nc2ccccn12,0,-2,-5,2,.,.
O=C(NC12CC3CC(CC(C3)C1)C2)OCCNC1CCCCC1,0,-3,-2,15*,23*,10*
CN(C)c1ccc(/C=C/c2nnnn2-c2ccccc2)cc1,-9,4,10,8.3*,125*,38*
ClC(/C=N/n1cnnc1)=C/c1ccccc1,0,3,-4,7.8*,59*,30*
O=C(NCCN1CCOCC1)c1cc2sccc2n1Cc1ccc(F)cc1,0,5,-4,8.8*,10,8.3*
CCOc1ccc(C2C=C(c3ccc(F)cc3)Nc3ncnn32)cc1 (stereo unspecified),-2,2,1,5,.,.
